Records with an inconclusive call do not appear. Calls of active or inactive are those of the source. Calls follow the shape of the dose curve; as a rule, active = well fitted curve in the direction sought with a large enough effect in the repeat runs; inconclusive = weak or mixed curves; inactive = no such curve, though single readings can be large; an effect the other way counts as inactive or inconclusive.
Legend:
[1] = qHTS RealTime-Glo MT Cell Viability Assay in HepG2 cells - 40 hour (AID 1224870); also: nearly all actives have a fitted effect of over 50% in size
In short: (§1)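 Real-time viability: cells seeded at 600 per well together with NanoLuc and cell-permeant prosubstrate, compounds added after 5 h incubation. Luminescence tracked at 0, 8, 16, 24, 32 and 40 h of exposure.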

[2] = A CellTox Green Cytotoxicity Assay to monitor cytotoxicity in HEK293 cells - 40 hour (AID 1224871); also: nearly all actives have a fitted effect of over 45% in size
In short: (§2)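 Read-out: fluorescence of a cell-impermeant cyanine dye staining DNA of dead cells, proportional to cytotoxicity. HEK293, 600 cells/well with reagent, compound (23 nL DMSO) added after 5 h; reads at 0, 8, 16, 24, 32, 40 h.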

[3] = qHTS RealTime-Glo MT Cell Viability Assay in HEK293 cells - 16 hour (AID 1224872); also: top concentration of the series differs between compounds; nearly all actives have a fitted effect of over 50% in size
In short: (§3)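 Nonlytic real-time viability readout: viable cells convert prosubstrate to NanoLuc substrate, giving luminescence proportional to live cell number. HEK293, 600 cells/well, compound added after 5 h, continuous culture at 37 C.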

[4] = qHTS RealTime-Glo MT Cell Viability Assay in HepG2 cells - 8 hour (AID 1224873); also: nearly all actives have a fitted effect of over 55% in size
In short: as §1

[5] = qHTS RealTime-Glo MT Cell Viability Assay in HEK293 cells - 40 hour (AID 1224874); details: RealTime-Glo luminescence; max response: stronger effect = lower value; also: nearly all actives have a fitted effect of over 50% in size
In short: (§4)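 Luminescence readout at each listed time point; HEK293, 600 cells/well, RealTime-Glo MT reagent added with cells; compounds pinned (23 nL in DMSO) after 5 h at 37 C; continuous culture at 37 C.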

[6] = A CellTox Green Cytotoxicity Assay to monitor cytotoxicity in HEK293 cells - 24 hour (AID 1224875); also: series mostly up to about 77 µM; nearly all actives have a fitted effect of over 45% in size
In short: as §2

[7] = A CellTox Green Cytotoxicity Assay to monitor cytotoxicity in HepG2 cells - 16 hour (AID 1224876); also: nearly all actives have a fitted effect of over 45% in size
In short: (§5)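 HepG2, 600 cells/well premixed w/ CellTox Green; 5 h settle, 37 C/5% CO2; pintool cpd add (DMSO); 37 C, 40 h; fluorescence read at 0, 8, 16, 24, 32, 40 h.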

[8] = qHTS RealTime-Glo MT Cell Viability Assay in HepG2 cells - 32 hour (AID 1224877); also: nearly all actives have a fitted effect of over 55% in size
In short: (§6)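 Luminescence read-out: viable HepG2 cells reduce a prosubstrate to a NanoLuc substrate, giving a signal proportional to live cell number. Reads taken at 0, 8, 16, 24, 32 and 40 h of compound exposure at 37 C.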

[9] = A CellTox Green Cytotoxicity Assay to monitor cytotoxicity in HepG2 cells - 24 hour (AID 1224878); also: nearly all actives have a fitted effect of over 45% in size
In short: as §5

[10] = A CellTox Green Cytotoxicity Assay to monitor cytotoxicity in HepG2 cells - 40 hour (AID 1224879); also: nearly all actives have a fitted effect of over 40% in size
In short: as §5

[11] = A CellTox Green Cytotoxicity Assay to monitor cytotoxicity in HEK293 cells - 32 hour (AID 1224881); also: nearly all actives have a fitted effect of over 40% in size
In short: as §2

[12] = A CellTox Green Cytotoxicity Assay to monitor cytotoxicity in HepG2 cells - 0 hour (AID 1224882); also: nearly all actives have a fitted effect of over 35% in size
In short: as §5

[13] = A CellTox Green Cytotoxicity Assay to monitor cytotoxicity in HepG2 cells - 32 hour (AID 1224883); also: nearly all actives have a fitted effect of over 50% in size
In short: as §5

[14] = A CellTox Green Cytotoxicity Assay to monitor cytotoxicity in HEK293 cells - 8 hour (AID 1224884); also: nearly all actives have a fitted effect of over 35% in size
In short: as §2

[15] = qHTS RealTime-Glo MT Cell Viability Assay in HepG2 cells - 16 hour (AID 1224885); also: nearly all actives have a fitted effect of over 50% in size
In short: as §6

[16] = qHTS RealTime-Glo MT Cell Viability Assay in HEK293 cells - 24 hour (AID 1224886)
In short: as §3

[17] = qHTS RealTime-Glo MT Cell Viability Assay in HEK293 cells - 8 hour (AID 1224887)
In short: as §4

[18] = A CellTox Green Cytotoxicity Assay to monitor cytotoxicity in HEK293 cells - 16 hour (AID 1224888); also: nearly all actives have a fitted effect of over 35% in size
In short: as §2

[19] = qHTS RealTime-Glo MT Cell Viability Assay in HepG2 cells - 0 hour (AID 1224889); also: nearly all actives have a fitted effect of over 50% in size
In short: as §6

[20] = qHTS RealTime-Glo MT Cell Viability Assay in HEK293 cells - 0 hour (AID 1224880)
In short: as §4
% is scaled to controls: 0 for no effect and ±100 for the full control effect.

O=C1CC(c2ccc(Cl)cc2)CC(=O)N1
inactive: outcome [1] | Potency [2] | Potency [3] | outcome [4] | max response [5] -1.95% | outcome [6] | outcome [7] | outcome [8] | outcome [9] | Potency [10] | Potency [11] | outcome [12] | Potency [13] | Potency [14] | outcome [15] | Potency [16] | Potency [17] | outcome [18] | Potency [19]

CC[C@H](C)C(=O)O[C@H]1C[C@H](O)C=C2C=C[C@H](C)[C@H](CC[C@@H](O)C[C@@H](O)CC(=O)O)[C@H]21
inactive: outcome [1] | Potency [2] | Potency [3] | outcome [4] | max response [5] 13.5% | outcome [6] | outcome [7] | outcome [9] | Potency [10] | Potency [20] | Potency [11] | outcome [12] | Potency [13] | Potency [14] | outcome [15] | Potency [16] | Potency [17] | outcome [18] | Potency [19]

Cc1c(I)c(=O)n(-c2ccccc2)n1C
inactive: outcome [1] | Potency [2] | Potency [3] | outcome [4] | max response [5] -1.2% | outcome [6] | outcome [7] | outcome [8] | outcome [9] | Potency [10] | Potency [20] | Potency [11] | outcome [12] | Potency [13] | Potency [14] | outcome [15] | Potency [16] | Potency [17] | outcome [18] | Potency [19]

Nc1ncnc(Nc2ccccc2)n1
inactive: outcome [1] | Potency [2] | Potency [3] | outcome [4] | max response [5] 3.02% | outcome [6] | outcome [7] | outcome [9] | Potency [10] | Potency [20] | Potency [11] | outcome [12] | Potency [13] | Potency [14] | outcome [15] | Potency [16] | Potency [17] | outcome [18] | Potency [19]

NCCN1CCOCC1
inactive: outcome [1] | Potency [2] | Potency [3] | outcome [4] | max response [5] 1.04% | outcome [6] | outcome [7] | outcome [8] | outcome [9] | Potency [10] | Potency [20] | Potency [11] | outcome [12] | Potency [13] | Potency [14] | outcome [15] | Potency [16] | outcome [18] | Potency [19]

CCOC(=O)c1ncn2c1CN(C)C(=O)c1cc(F)ccc1-2
inactive: outcome [1] | Potency [2] | Potency [3] | outcome [4] | max response [5] -10.6% | outcome [6] | outcome [7] | outcome [8] | outcome [9] | Potency [10] | Potency [11] | outcome [12] | Potency [13] | Potency [14] | outcome [15] | Potency [16] | Potency [17] | outcome [18] | Potency [19]

CN1CCN(CC(=O)N2c3ccccc3C(=O)Nc3cccnc32)CC1
inactive: activity change, negative = cytotoxic [1] 3.53% [at 6.97 µM] | cytotoxicity increase [2] -2.67% [at 6.97 µM] | activity change, negative = cytotoxicity [3] 13.3% [at 6.97 µM] | viability change, negative = cytotoxic [4] 0.562% [at 6.97 µM] | max response [5] 6.66% | activity change [6] -2.09% [at 6.97 µM] | cytotoxicity increase [7] -11.9% [at 6.97 µM] | activity change, negative = cytotoxic [8] 1.53% [at 6.97 µM] | cytotoxicity [9] -12.6% [at 6.97 µM] | cytotoxicity increase [10] -15.8% [at 6.97 µM] | cytotoxicity increase [11] -2.73% [at 6.97 µM] | cytotoxicity [12] -13.6% [at 6.97 µM] | cytotoxicity increase [13] -13% [at 6.97 µM] | cytotoxicity increase [14] -1.13% [at 6.97 µM] | activity change, negative = cytotoxic [15] 0.498% [at 6.97 µM] | activity change, negative = cytotoxicity [16] 6.44% [at 6.97 µM] | activity change, negative = cytotoxicity [17] 17.8% [at 6.97 µM] | activity change [18] -1.08% [at 6.97 µM] | activity change, negative = cytotoxicity [19] 2.23% [at 6.97 µM]

COCCOCCOCCOCCO
inactive: outcome [1] | Potency [2] | Potency [3] | outcome [4] | max response [5] 4.56% | outcome [6] | outcome [7] | outcome [8] | outcome [9] | Potency [10] | Potency [20] | Potency [11] | outcome [12] | Potency [13] | Potency [14] | outcome [15] | Potency [16] | outcome [18] | Potency [19]

COc1ccc2c(c1)C(=O)N(CCc1ccc(S(=O)(=O)NC(=O)NC3CCCCC3)cc1)C(=O)C2(C)C
inactive: outcome [1] | Potency [2] | Potency [3] | outcome [4] | max response [5] -9.27% | outcome [6] | outcome [7] | outcome [8] | outcome [9] | Potency [10] | Potency [20] | Potency [11] | outcome [12] | Potency [13] | Potency [14] | outcome [15] | Potency [16] | Potency [17] | outcome [18] | Potency [19]

N[C@@H](CCC(=O)N[C@@H](CS)C(=O)NCC(=O)O)C(=O)O
inactive: activity change, negative = cytotoxic [1] -0.349% [at 15.8 µM] | cytotoxicity increase [2] 2.27% [at 15.8 µM] | activity change, negative = cytotoxicity [3] 9.65% [at 15.8 µM] | viability change, negative = cytotoxic [4] -0.362% [at 15.8 µM] | max response [5] 3.69% | activity change [6] 1.6% [at 15.8 µM] | cytotoxicity increase [7] -10% [at 15.8 µM] | activity change, negative = cytotoxic [8] 2.09% [at 15.8 µM] | cytotoxicity [9] -12.9% [at 15.8 µM] | cytotoxicity increase [10] -8.24% [at 15.8 µM] | activity change, negative = cytotoxicity [20] 8.63% [at 15.8 µM] | cytotoxicity increase [11] 2.25% [at 15.8 µM] | cytotoxicity [12] -0.523% [at 15.8 µM] | cytotoxicity increase [13] -10.1% [at 15.8 µM] | cytotoxicity increase [14] 2.4% [at 15.8 µM] | activity change, negative = cytotoxic [15] 2.53% [at 15.8 µM] | activity change, negative = cytotoxicity [16] 7.83% [at 15.8 µM] | activity change [18] 0.448% [at 15.8 µM] | activity change, negative = cytotoxicity [19] 1.78% [at 15.8 µM]

CC(C)N(c1ccccc1)C(C)C
inactive: outcome [1] | Potency [2] | Potency [3] | outcome [4] | max response [5] 4.56% | outcome [6] | outcome [7] | outcome [8] | outcome [9] | Potency [10] | Potency [20] | Potency [11] | outcome [12] | Potency [13] | Potency [14] | outcome [15] | Potency [16] | Potency [17] | outcome [18] | Potency [19]

CCCCC(CC)COCCO (stereo unspecified)
inactive: outcome [1] | Potency [2] | Potency [3] | outcome [4] | max response [5] -0.338% | outcome [6] | outcome [7] | outcome [8] | outcome [9] | Potency [10] | Potency [11] | outcome [12] | Potency [13] | Potency [14] | outcome [15] | Potency [16] | Potency [17] | outcome [18] | Potency [19]
